From PubChem BioAssay (NCI)
Where “and” joins values, the source holds several entries; their conditions need not be identical. Identical values can stand only once. Compounds without any hit were thinned out: in the full panel of roughly 79,000, 15% have a hit. Calls of active or inactive are those of the source. No stated cut-off is given here; in the data, active means growth inhibition above about 70%; inactive means the rest.

Assays:
[1] = NCI Yeast Anticancer Drug Screen. Data for the rad50 strain (AID 155);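 further: 0% = growth of vehicle-only cultures of the same strain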; conditions: S. cerevisiae rad50 strain growth inhibition, active compounds read high; at 50.0 µM unless noted
In short: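 Vehicle-treated cultures provide the reference for the growth inhibition reported for compound-exposed, repair-deficient yeast.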

[2] = NCI Yeast Anticancer Drug Screen. Data for the mec2-1 strain (AID 157); conditions: S. cerevisiae mec2-1 strain, active compounds read high; at 50.0 µM unless noted
In short: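 Cells of the genetically defined mec2-1 yeast strain are incubated with test compound. Inhibition of growth is calculated against vehicle-treated controls.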

[3] = NCI Yeast Anticancer Drug Screen. Data for the sgs1 mgt1 strain (AID 161);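 further: 0% = growth of cultures given vehicle only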; conditions: S. cerevisiae sgs1 mgt1 strain, active compounds read high; at 50.0 µM unless noted
In short: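 Test agents were incubated with a DNA-repair-mutant yeast strain. Growth was then read and compared against vehicle-treated controls.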

[4] = NCI Yeast Anticancer Drug Screen. Data for the cln2 rad14 strain (AID 165);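 further: 0% = growth equal to vehicle treated cultures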; conditions: S. cerevisiae cln2 rad14 strain, active compounds read high; at 50.0 µM unless noted
In short: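 The screen exposed genetically defined yeast (cln2 rad14) to test compounds and scored growth inhibition relative to vehicle-treated controls.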

[5] = NCI Yeast Anticancer Drug Screen. Data for the bub3 strain (AID 167); conditions: S. cerevisiae bub3 mutant strain, active compounds read high; at 50.0 µM unless noted
In short: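 Mutant yeast screening strain plus compound; vehicle-treated cultures serve as the 0% inhibition reference.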

[6] = NCI Yeast Anticancer Drug Screen. Data for the mlh1 rad18 strain (AID 175); conditions: S. cerevisiae mlh1 rad18 strain growth inhibition, active compounds read high; at 50.0 µM unless noted
In short: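 Compound-treated yeast growth, normalised to vehicle controls. Strain bears defined DNA repair mutations.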

Measured: growth inhibition

N#C/C(=C\c1ccco1)C1CCC([N+](=O)[O-])CC1 (configuration not stated)
inactive: [1] -5.05% | [2] -1.5% | [3] 4.35% | [4] -101% | [5] 2.85% | [6] -4.85%

CC(CC(C)C(=O)O)C(=O)O (configuration not stated)
inactive: [1] -13.5% | [2] -28.2% | [3] -24.1% | [4] 0.4% | [5] -47.8% | [6] 3.25%

CC(C)C1CO[C@]2(C)CCC(=O)N12 (some centres not stated)
inactive: [1] 4.6% | [2] 11.9% | [3] -2.6% | [4] 13.8% | [5] 6.3% | [6] 9.95%

Cc1ccc(-c2c(C)c(-c3ccccc3)c(-c3ccccc3)c(C)c2-c2ccccc2)cc1C
inactive: [1] 63.3% | [3] 25.8% | [6] 65%
active: [2] 77.3% | [4] 82% | [5] 97.5%

C1=CC(=CN2CCc3ccccc3C2)C=C1
inactive: [1] 2.55% | [2] -8.45% | [3] 3.05% | [4] -6.95% | [5] -9.2% | [6] 6.05%

Cc1ncc(CO)c(CO)c1O
inactive: [1] 3.05% and -8.25% | [2] -2.95% and -14% | [3] -4.2% | [4] 2.4% | [5] 7% | [6] 45.8% and -5.65%

C[N+]1(CCC(=O)c2ccccc2)CCOCC1
inactive: [1] 42% | [2] 9.85% | [3] 28.4% | [4] 20.8% | [5] 13.5% | [6] 19.9%

Nc1nc2cc(F)ccc2o1
inactive: [1] 1.05% | [2] -26.1% | [3] -9.7% | [4] -20.1% | [5] -21.6% | [6] -15.2%

OCCCNCc1ccccn1
inactive: [1] 7.25% | [2] -13.7% | [3] -20.4% | [4] 22.2% | [5] -12.2% | [6] -16.6%

CCOC(=O)C1=C(C)O/C(=C/c2cccc(Cl)c2)C1=O
inactive: [1] 42% | [2] 35.2% | [3] 31.1% | [4] 45.9% | [5] 47% | [6] 56.1%

C=CCCCCCCC=C
inactive: [1] -23.6% | [2] -43% | [3] -4.1% | [4] 2.45% | [5] -34.2% | [6] -19.4%

CCCCOC(=O)COCC(=O)OC(C)C(=O)OCCCC (configuration not stated)
inactive: [1] -20.9% | [2] 13.1% | [3] 6.55% | [4] -22.1% | [5] 20% | [6] 4.1%

COc1cccc(/C=C/c2ccnnc2)c1
inactive: [1] 4.3% | [2] -2.8% | [3] -7.55% | [4] -7.65% | [5] 16.9% | [6] -3.85%

COc1ccc(C)cc1NC(=O)Nc1ccccc1F
inactive: [1] 6.9% | [2] 15.2% | [3] 6.15% | [4] 3.3% | [5] -0.4% | [6] 5.15%

CC(C)=C(Nc1ccccc1)NC(C)C
inactive: [1] 47.4% | [2] -19.1% | [3] -28.4% | [4] -16.2% | [5] -40.6% | [6] -3.15%

O=[N+]([O-])c1cccc(S/N=C/c2ccccc2O)c1
active: [1] 98.8% | [2] 99.5% | [3] 99.2% | [4] 97.5% | [5] 99.2% | [6] 99%

CN(Cc1cc(Br)cc(Br)c1O)Cc1c(O)ccc2ccccc12
active: [1] 98.8% | [2] 98.8% | [3] 98.8% | [4] 97.3% | [5] 98.2% | [6] 98.8%

CSC(=Nc1ccccc1Cl)NC(=O)c1ccc(Br)cc1
inactive: [1] -9.65% | [2] 20.7% | [3] 5.7% | [4] 19.3% | [5] 7.8% | [6] -8.4%

COc1ccc2c(c1)OC[C@@H]1c3cc(NC(=O)c4ccccc4)c(OCc4ccccc4)cc3N(S(=O)(=O)c3ccccc3)[C@H]21
inactive: [1] -23.9% | [2] -13.9% | [3] -2.1% | [4] -2.5% | [5] -9% | [6] 9.4%

CCCCCCC1OCC(CC)([N+](=O)[O-])CO1 (configuration not stated)
inactive: [1] -13.8% | [2] -9.6% | [3] 1.15% | [4] -39.8% | [5] -23.6% | [6] -12.9%

CC(=O)OCCOCNC(=S)N/N=C(\C)c1ccco1
inactive: [1] -19.9% | [2] -8.3% | [3] 3.4% | [4] 3.8% | [5] -4.95% | [6] -11.9%

Cn1cc(Cc2ccccc2)c(=O)[nH]c1=O
inactive: [1] 6.25% | [2] -4.4% | [3] 2.05% | [4] -34.6% | [5] -4.85% | [6] 7.6%

CC(=O)Nc1cc(NC(C)=O)c2ccc(=O)[nH]c2c1O
inactive: [1] -2.9% | [2] -3.6% | [3] -3.55% | [4] -8.25% | [5] 15.3% | [6] 5.3%

CCOP(=O)(OCC)/C(=C/n1c(=S)[nH]c2ccccc21)C(=O)OC
inactive: [1] -29.8% | [2] -55.1% | [3] -10% | [4] 0.9% | [5] -0.8% | [6] -22.2%

COC(=O)NC(=O)c1cn(CCCOC(=O)CCCCCCCCC(=O)OCCCn2cc(C(=O)NC(=O)OC)c(=O)[nH]c2=O)c(=O)[nH]c1=O
inactive: [1] -13.5% | [2] -3.8% | [3] -7.45% | [4] 9.9% | [5] 13.3% | [6] -12.4%

CCOC(=O)CNC(=O)SCc1ccccc1
inactive: [1] -12.4% | [2] -6.2% | [3] -5.95% | [4] -8.1% | [5] -11.3% | [6] 1.45%

NCCCCCN
inactive: [1] 14.4% | [2] -1.05% | [3] -15.9% | [4] 12.3% | [5] -16.7% | [6] -1.45%

O=C(O)CCNC(=O)CNC(=O)OCc1ccccc1
inactive: [1] 3.9% | [2] 10.6% | [3] -2.85% | [4] 5.55% | [5] -0.25% | [6] -9.65%

COc1ccc(C(NC(N)=O)c2cc3c(cc2OC(C)=O)OCO3)cc1 (configuration not stated)
inactive: [1] -7.25% | [2] -1.95% | [3] -6.65% | [4] -9.05% | [5] 5.7% | [6] -0.4%

COc1cc(N=C=S)ccc1NC(=O)c1cc(Br)cc(Br)c1O
inactive: [1] 55.9% | [2] 39.4% | [3] 46.6% | [4] 31.2% | [5] 1.15% | [6] 45%

C[n+]1ccc2ccccc2c1
inactive: [1] 6.9% and -7.2% | [2] 0.55% and 5.3% | [3] 21.2% and 1.15% | [4] -36.8% and -2.25% | [5] 3.05% and -6.5% | [6] 9.6% and 10.4%

N#Cc1c(-c2ccccc2Cl)c(-c2ccccc2Cl)nn(CCO)c1=O
inactive: [1] 16.9% | [2] 7.2% | [3] 13.4% | [4] 9.35% | [5] 10.2% | [6] 27.5%

C=C1CC(C)(COc2ccc3ccc(=O)oc3c2)OC1=O (configuration not stated)
inactive: [1] 24.4% | [2] 15.4% | [3] 49% | [4] 37.5% | [5] 17.6% | [6] 41%

O=C(CCCN1CCC2(CC1)C(=NC1CCCCC1)NC(=O)N2c1ccccc1)c1ccc(F)cc1
inactive: [1] -10.8% | [2] -3.6% | [3] -3% | [4] 3.45% | [5] 13.7% | [6] -6.85%

O=C1/C(=C/c2ccccc2)CCC2CCCCC12 (configuration not stated)
inactive: [1] 22.1% | [2] -0.95% | [3] -0.8% | [4] -24.9% | [5] -20.1% | [6] 14.4%

C/C(=N\NS(=O)(=O)c1c(C)cc(C)cc1C)c1ccc[n+]([O-])n1
inactive: [1] 3.95% | [2] 0.2% | [3] -8.4% | [4] 15.1% | [5] -12.8% | [6] -6.7%

CCSc1[nH]c(Nc2nc(-c3ccccc3)n(-c3ccccc3)n2)c(C(N)=O)c1C(N)=O
inactive: [1] -16.9% | [2] 1.35% | [3] 7.8% | [4] -5.85% | [5] -9.75% | [6] 7%

Cc1ccc(C(=O)/C=C/C(=O)c2ccc(C)cc2)cc1
inactive: [1] 4.55% | [2] 29.9% | [3] 19.2% | [4] 19.9% | [5] 14.9% | [6] 3.8%

Cc1nc(N)c(N)c(=O)[nH]1
inactive: [1] -0.6% | [2] -1.35% | [3] -1.75% | [4] -5.6% | [5] -9.6% | [6] -2.6%

N#CCNC(=O)Cc1ccccc1
inactive: [1] 10.2% | [2] -10.2% | [3] -10.2% | [4] -12.4% | [5] -30.3% | [6] -4.7%

CN1C(=O)/C(=C2\SC(=O)N(CN3CCOCC3)C2=O)c2ccccc21
inactive: [1] -6.1% | [2] -32.9% | [3] -40% | [4] -7.55% | [5] -39% | [6] 2.35%

C=C1CC[C@](C)(O)[C@@]2(C)CC[C@H]3C(=C(C)C)C(=O)C[C@]3(C)C[C@H]12
inactive: [1] 12.1% | [2] 5.45% | [3] 10.2% | [4] 18.5% | [5] 1.7% | [6] 23.8%

CSc1nc(SC)c2ncn(C3CC(Oc4ccc(C)cc4)C(COc4ccc(C)cc4)O3)c2n1 (configuration not stated)
inactive: [1] 15.8% | [2] -5.75% | [3] 17.1% | [4] 10.3% | [5] 8.45% | [6] -18.2%

CC1(C)OC(=O)C(=Cc2ccc3c(c2)OCO3)C(=O)O1
inactive: [1] 16.1% | [2] 4.25% | [3] -3.65% | [4] 19% | [5] -8% | [6] 5.1%

CCC(Cl)COP(=O)(OCC(Cl)CC)O/C(C)=C(\C)OP(=O)(OCC(Cl)CC)OCC(Cl)CC (configuration not stated)
inactive: [1] 13.8% | [2] 13.3% | [3] 27.4% | [4] 9.7% | [5] 0.4% | [6] -1.7%

Cc1cc(C)[nH]c(=O)c1
inactive: [1] 9.2% | [2] 0.75% | [3] -2.75% | [4] 3.8% | [5] 20.1% | [6] 4.4%

CC12C(=C(C#N)C(=N)N1c1ccc(Cl)c(Cl)c1)C=C(O)CC2SCCS(=O)(=O)O (configuration not stated)
inactive: [1] 13.2% | [2] 1.4% | [3] -1% | [4] 27.4% | [5] -11.4% | [6] 10.8%
